Common to all, as to experiment: DAPPL (digital affinity profiling via proximity ligation, sequencing); 10 mM Tris-HCl pH 7.5, 50 mM NaCl, 1 mM DTT, 4% glycerol, room temperature, 30 min; GST-TFs on glutathione beads, 16-mer random dsDNA library, 0.1% formaldehyde crosslink after washing; high values mean tight binding
In one test the target is T1, FLI1 (Homo sapiens, UniProt Q01543 1-452).
T1 sequence: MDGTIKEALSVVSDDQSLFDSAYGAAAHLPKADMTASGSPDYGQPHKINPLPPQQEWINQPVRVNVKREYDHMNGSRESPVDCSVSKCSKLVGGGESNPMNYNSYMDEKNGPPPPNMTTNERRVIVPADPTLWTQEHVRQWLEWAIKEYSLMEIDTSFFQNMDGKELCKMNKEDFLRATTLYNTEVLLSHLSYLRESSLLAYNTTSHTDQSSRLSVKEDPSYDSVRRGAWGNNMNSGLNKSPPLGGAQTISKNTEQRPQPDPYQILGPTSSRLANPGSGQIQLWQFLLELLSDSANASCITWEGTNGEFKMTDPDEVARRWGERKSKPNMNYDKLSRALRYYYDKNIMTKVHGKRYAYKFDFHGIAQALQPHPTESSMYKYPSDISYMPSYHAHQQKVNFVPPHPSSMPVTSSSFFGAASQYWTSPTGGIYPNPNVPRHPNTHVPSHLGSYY
Conditions: protein: recombinant; tags: N-terminal GST; dsDNA, one strand shown. Put shortly: (§1)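 Sequencing on an Illumina NextSeq500 followed washing, crosslinking with 0.1% formaldehyde, proximity ligation (BsaI/T4 ligase, 1 h, 37 °C) and PCR amplification of pools that had been incubated for 30 min at room temperature with 200 nmole of a random double-stranded 16-mer DNA library in Tris/NaCl/DTT/glycerol buffer. Each pool held DNA-barcoded human transcription factors, expressed in yeast as GST fusions and captured on glutathione beads, plus a tag-only sample. Binding signal is a hexamer's read frequency for a factor divided by its frequency in the tag-only sample.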

A further test concerns the target T2, ELK1 (Homo sapiens, UniProt P19419 1-428).
T2 sequence: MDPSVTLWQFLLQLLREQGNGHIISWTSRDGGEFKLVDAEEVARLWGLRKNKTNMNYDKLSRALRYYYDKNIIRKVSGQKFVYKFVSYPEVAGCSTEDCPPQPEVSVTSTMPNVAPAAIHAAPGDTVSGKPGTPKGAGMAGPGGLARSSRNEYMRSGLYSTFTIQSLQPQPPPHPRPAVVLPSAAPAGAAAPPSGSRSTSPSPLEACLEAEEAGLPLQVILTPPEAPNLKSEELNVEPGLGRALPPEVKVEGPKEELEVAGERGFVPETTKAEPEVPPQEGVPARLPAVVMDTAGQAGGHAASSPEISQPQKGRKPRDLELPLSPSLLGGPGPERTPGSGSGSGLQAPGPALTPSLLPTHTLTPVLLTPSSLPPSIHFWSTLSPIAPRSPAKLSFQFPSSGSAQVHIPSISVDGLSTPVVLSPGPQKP
Conditions: protein: recombinant; tags: N-terminal GST; dsDNA, one strand shown. Put shortly: as §1

The target in the next test is T3, GABPA (Homo sapiens, UniProt Q06546 1-454).
T3 sequence: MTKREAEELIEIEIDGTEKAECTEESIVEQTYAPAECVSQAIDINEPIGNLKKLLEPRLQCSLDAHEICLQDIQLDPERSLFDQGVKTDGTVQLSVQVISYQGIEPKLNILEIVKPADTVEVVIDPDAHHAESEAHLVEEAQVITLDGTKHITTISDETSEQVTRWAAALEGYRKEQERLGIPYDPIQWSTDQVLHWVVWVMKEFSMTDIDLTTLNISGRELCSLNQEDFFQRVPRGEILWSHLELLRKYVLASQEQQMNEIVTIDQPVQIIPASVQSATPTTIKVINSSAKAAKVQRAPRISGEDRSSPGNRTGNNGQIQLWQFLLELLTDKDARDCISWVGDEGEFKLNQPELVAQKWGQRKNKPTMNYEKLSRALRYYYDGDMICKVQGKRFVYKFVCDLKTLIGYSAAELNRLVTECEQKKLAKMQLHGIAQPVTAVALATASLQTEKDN
The note with it: protein: recombinant; tags: N-terminal GST; dsDNA, one strand shown. Put shortly: as §1

The target of a further test is T4, ERG (Homo sapiens, UniProt P11308 1-479).
T4 sequence: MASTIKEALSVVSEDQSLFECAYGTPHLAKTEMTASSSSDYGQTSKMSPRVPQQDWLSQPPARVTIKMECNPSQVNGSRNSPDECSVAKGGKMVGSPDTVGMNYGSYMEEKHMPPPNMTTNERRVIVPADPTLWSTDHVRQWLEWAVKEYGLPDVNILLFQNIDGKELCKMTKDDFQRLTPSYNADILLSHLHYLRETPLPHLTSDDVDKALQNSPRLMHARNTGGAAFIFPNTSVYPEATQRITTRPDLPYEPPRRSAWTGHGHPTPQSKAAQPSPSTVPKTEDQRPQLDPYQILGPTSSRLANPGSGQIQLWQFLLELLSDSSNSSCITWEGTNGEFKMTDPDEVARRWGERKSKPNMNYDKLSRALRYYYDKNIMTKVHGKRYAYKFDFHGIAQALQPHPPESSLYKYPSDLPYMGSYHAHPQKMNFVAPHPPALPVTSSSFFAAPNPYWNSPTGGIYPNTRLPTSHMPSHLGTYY
Conditions: protein: recombinant; tags: N-terminal GST; dsDNA, one strand shown. In outline: as §1

Another test concerns the target ELF1 (Homo sapiens, UniProt P32519 1-619). The note with it: protein: recombinant; tags: N-terminal GST; dsDNA, one strand shown. In outline:
as §1

The target in another test is T5, EHF (Homo sapiens, UniProt Q9NZC4 1-300).
T5 sequence: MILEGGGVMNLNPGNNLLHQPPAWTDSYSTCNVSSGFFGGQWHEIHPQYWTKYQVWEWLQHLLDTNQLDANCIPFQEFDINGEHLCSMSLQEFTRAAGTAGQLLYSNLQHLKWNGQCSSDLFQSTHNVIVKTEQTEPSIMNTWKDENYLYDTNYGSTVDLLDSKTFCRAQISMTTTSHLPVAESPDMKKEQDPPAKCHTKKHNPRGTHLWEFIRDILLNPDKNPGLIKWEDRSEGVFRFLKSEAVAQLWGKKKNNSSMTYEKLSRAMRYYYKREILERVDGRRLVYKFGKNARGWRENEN
Conditions: protein: recombinant; tags: N-terminal GST; dsDNA, one strand shown. In outline: as §1

The target of the next test is SPIB (Homo sapiens, UniProt Q01892 1-262). Conditions: protein: recombinant; tags: N-terminal GST; dsDNA, one strand shown. Put shortly: as §1
Chain of SPIB (Q01892 whole entry): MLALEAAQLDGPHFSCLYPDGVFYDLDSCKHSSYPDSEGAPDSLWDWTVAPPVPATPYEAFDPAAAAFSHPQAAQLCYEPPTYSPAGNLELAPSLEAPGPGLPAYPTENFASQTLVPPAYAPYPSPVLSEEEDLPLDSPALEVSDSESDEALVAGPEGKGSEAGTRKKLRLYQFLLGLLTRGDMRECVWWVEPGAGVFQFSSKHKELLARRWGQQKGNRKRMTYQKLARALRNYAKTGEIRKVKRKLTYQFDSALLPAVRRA
The next test addresses T6, ELK3 (Homo sapiens, UniProt P41970 1-407).
T6 sequence: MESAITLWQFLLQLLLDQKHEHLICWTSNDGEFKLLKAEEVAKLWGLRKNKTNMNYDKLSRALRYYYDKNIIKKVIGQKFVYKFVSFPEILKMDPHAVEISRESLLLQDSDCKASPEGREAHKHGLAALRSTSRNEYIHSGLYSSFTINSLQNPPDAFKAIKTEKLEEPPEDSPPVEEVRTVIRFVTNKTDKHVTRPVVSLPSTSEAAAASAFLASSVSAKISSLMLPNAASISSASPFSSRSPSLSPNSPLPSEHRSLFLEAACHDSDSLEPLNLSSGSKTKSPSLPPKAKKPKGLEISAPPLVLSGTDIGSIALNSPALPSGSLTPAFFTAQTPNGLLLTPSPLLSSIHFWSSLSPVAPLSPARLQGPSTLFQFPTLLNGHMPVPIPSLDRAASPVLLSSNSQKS
The note with it: protein: recombinant; tags: N-terminal GST; dsDNA, one strand shown. In outline: as §1

For another test, the target named is T7, FEV (Homo sapiens, UniProt Q99581 1-238).
T7 sequence: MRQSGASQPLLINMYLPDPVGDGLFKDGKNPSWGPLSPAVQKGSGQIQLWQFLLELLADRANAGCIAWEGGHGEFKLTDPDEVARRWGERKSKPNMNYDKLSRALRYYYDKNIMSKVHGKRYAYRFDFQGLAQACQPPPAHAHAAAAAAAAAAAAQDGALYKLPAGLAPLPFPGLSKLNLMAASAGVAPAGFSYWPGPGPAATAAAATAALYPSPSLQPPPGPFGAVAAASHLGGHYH
Conditions: protein: recombinant; tags: N-terminal GST; dsDNA, one strand shown. Put shortly:
as §1

Another test has as its target ETV5 (Homo sapiens, UniProt P41161 1-510). Conditions: protein: recombinant; tags: N-terminal GST; dsDNA, one strand shown. In outline:
as §1

The target in a further test is HSF1 (Homo sapiens, UniProt Q00613 1-529). Conditions: protein: recombinant; tags: N-terminal GST; chain copies: 3; dsDNA, one strand shown. In outline:
as §1

A further test addresses T8, SPIC (Homo sapiens, UniProt Q8N5J4 1-248).
T8 sequence: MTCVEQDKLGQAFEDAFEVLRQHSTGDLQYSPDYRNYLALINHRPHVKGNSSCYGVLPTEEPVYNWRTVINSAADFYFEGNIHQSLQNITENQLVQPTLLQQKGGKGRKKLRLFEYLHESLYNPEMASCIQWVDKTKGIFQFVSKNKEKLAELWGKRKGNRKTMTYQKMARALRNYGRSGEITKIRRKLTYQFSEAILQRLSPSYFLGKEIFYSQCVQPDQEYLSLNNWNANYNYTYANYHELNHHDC
The note with it: protein: recombinant; tags: N-terminal GST; dsDNA, one strand shown. Put shortly:
as §1

In another test the target is ELF4 (Homo sapiens, UniProt Q99607 1-663). The note with it: protein: recombinant; tags: N-terminal GST; dsDNA, one strand shown. In outline:
as §1

The next test deals with T9, ELK4 (Homo sapiens, UniProt P28324-2 1-405).
T9 sequence: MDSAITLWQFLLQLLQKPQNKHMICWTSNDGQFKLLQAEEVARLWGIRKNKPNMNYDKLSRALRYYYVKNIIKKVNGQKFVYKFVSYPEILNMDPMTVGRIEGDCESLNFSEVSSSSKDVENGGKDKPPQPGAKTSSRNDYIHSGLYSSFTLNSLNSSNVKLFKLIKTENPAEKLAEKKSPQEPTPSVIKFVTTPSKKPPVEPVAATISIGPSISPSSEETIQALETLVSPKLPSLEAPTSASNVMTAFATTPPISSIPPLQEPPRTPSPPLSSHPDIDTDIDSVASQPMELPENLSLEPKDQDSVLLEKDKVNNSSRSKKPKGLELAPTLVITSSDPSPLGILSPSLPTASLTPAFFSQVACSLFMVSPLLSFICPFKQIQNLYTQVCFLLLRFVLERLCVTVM
Conditions: protein: recombinant; tags: N-terminal GST; dsDNA, one strand shown. Put shortly:
as §1

A further test concerns the target T10, ETV2 (Homo sapiens, UniProt O00321 1-342).
T10 sequence: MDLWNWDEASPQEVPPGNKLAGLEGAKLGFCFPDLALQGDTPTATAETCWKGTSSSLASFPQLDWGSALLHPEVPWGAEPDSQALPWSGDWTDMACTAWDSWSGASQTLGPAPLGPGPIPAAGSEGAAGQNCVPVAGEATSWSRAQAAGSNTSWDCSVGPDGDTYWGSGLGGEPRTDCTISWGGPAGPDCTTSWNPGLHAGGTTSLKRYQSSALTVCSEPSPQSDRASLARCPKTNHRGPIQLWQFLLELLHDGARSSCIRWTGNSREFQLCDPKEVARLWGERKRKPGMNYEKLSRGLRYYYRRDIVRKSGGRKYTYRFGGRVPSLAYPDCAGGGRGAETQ
The note with it: protein: recombinant; tags: N-terminal GST; dsDNA, one strand shown. Put shortly: as §1

A further test deals with T11, ELF3 (Homo sapiens, UniProt P78545 1-371).
T11 sequence: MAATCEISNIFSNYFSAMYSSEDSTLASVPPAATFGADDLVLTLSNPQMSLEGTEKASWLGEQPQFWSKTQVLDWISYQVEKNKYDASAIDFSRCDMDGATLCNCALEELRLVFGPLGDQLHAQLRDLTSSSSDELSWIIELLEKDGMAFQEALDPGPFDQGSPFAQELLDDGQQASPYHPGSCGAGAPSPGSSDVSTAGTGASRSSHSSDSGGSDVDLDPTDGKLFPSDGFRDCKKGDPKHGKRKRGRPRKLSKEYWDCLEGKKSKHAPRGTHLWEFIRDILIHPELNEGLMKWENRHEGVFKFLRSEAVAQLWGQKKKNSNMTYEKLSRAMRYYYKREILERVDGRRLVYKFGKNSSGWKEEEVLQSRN
Conditions: protein: recombinant; tags: N-terminal GST; dsDNA, one strand shown. Put shortly:
as §1

The next test has as its target CRX (Homo sapiens, UniProt O43186 1-299). Conditions: protein: recombinant; tags: N-terminal GST; dsDNA, one strand shown. In outline:
as §1

A further test concerns the target ETV1 (Homo sapiens, UniProt P50549 1-477). The note with it: protein: recombinant; tags: N-terminal GST; dsDNA, one strand shown. Put shortly:
as §1

Chain of ELF4 (Q99607 whole entry): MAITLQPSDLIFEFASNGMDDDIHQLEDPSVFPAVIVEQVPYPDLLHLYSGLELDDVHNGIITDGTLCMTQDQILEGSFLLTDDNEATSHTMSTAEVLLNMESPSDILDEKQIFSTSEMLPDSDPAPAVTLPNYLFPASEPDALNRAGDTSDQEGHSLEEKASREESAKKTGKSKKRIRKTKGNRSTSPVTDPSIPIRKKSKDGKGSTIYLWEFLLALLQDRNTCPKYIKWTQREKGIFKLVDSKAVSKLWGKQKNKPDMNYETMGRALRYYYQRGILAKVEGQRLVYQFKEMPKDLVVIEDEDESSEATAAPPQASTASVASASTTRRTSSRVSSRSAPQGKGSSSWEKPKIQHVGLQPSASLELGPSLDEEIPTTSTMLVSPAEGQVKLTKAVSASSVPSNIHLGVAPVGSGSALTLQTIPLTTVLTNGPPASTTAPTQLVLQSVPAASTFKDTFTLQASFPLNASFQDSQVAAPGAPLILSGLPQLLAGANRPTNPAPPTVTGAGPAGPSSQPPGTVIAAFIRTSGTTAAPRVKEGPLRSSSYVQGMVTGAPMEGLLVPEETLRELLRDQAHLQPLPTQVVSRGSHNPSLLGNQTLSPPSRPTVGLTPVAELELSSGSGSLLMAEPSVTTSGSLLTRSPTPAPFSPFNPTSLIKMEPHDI
Chain of ETV1 (P50549 whole entry): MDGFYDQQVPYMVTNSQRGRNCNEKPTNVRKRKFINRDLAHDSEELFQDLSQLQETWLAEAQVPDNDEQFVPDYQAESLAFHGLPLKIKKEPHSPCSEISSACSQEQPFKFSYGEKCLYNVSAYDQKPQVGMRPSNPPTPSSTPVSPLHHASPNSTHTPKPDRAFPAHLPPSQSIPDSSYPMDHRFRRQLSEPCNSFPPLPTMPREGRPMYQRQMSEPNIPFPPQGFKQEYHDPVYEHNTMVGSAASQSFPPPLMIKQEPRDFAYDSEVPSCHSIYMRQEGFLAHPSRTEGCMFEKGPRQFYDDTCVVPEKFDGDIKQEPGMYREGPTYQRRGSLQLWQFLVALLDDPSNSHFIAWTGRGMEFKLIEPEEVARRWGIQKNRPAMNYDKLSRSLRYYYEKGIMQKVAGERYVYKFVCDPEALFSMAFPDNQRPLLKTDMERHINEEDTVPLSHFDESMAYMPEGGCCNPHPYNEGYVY
Chain of HSF1 (Q00613 whole entry): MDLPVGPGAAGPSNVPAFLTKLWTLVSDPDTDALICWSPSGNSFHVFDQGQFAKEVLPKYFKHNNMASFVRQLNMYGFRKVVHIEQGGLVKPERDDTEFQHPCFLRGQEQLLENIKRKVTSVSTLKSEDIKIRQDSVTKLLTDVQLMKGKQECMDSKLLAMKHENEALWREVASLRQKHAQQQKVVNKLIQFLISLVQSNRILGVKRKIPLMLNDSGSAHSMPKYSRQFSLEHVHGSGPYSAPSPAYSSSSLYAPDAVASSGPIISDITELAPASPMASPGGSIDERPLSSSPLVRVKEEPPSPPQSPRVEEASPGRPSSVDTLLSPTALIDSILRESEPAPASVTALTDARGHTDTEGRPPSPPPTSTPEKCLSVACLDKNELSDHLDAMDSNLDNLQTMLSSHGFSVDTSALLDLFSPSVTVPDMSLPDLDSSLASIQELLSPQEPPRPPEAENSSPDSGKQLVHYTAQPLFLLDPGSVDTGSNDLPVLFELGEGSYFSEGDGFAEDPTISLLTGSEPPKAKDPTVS
Chain of ELF1 (P32519 whole entry): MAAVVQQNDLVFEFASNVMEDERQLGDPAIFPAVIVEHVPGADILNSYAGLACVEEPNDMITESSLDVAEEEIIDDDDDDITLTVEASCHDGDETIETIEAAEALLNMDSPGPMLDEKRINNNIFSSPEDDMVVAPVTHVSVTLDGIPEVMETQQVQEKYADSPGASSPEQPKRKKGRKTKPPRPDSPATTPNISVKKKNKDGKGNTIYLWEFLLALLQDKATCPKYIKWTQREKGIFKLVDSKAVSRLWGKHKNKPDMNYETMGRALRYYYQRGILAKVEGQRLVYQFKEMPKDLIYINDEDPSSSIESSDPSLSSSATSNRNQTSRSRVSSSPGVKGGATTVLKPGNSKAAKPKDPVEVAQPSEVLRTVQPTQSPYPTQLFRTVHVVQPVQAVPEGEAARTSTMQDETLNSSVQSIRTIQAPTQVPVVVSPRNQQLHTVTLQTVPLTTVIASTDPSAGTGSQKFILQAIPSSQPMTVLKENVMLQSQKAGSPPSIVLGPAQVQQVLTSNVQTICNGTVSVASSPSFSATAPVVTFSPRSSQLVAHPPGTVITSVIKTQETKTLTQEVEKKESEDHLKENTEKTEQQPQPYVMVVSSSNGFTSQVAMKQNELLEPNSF
Chain of ETV5 (P41161 whole entry): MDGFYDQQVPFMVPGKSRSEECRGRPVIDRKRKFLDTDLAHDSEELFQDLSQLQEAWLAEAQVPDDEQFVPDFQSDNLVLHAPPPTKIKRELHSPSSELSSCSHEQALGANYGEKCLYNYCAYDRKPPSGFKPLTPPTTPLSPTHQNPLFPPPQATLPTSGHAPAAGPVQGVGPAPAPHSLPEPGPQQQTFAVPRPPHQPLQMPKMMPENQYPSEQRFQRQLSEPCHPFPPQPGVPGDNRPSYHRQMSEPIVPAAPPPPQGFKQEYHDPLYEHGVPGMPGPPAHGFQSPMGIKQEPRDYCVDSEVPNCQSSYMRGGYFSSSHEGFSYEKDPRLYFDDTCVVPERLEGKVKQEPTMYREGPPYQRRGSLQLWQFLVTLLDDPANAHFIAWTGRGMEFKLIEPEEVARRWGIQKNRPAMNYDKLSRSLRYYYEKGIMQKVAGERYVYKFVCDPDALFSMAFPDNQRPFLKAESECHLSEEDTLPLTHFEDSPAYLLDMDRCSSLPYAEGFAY
Chain of CRX (O43186 whole entry): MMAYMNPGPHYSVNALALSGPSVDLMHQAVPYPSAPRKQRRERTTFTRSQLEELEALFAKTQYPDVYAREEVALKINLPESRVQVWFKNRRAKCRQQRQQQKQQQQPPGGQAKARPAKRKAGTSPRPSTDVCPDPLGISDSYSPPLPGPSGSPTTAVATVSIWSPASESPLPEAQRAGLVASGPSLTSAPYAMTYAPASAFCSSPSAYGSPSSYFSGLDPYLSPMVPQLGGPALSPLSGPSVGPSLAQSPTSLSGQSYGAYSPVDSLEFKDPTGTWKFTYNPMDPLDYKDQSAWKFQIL

On to TATCAG, for which the binding signal in the test with FLI1 was 1.15 fold enrichment (6-mer frequency, TF over GST control); with ELK1 it was 1.21 fold enrichment (6-mer frequency, TF over GST control); with GABPA it was 1.14 fold enrichment (6-mer frequency, TF over GST control); with ERG, 1.09 fold enrichment (6-mer frequency, TF over GST control); with ELF1 it was 1.15 fold enrichment (6-mer frequency, TF over GST control); with EHF, 1.13 fold enrichment (6-mer frequency, TF over GST control). For the same sequence, the binding signal is 1.2 fold enrichment (6-mer frequency, TF over GST control) with SPIB; 1.15 fold enrichment (6-mer frequency, TF over GST control) in the test with ELK3; 1.07 fold enrichment (6-mer frequency, TF over GST control) with FEV; 1.14 fold enrichment (6-mer frequency, TF over GST control) with ETV5; 1.11 fold enrichment (6-mer frequency, TF over GST control) in the test with HSF1; 1.03 fold enrichment (6-mer frequency, TF over GST control) with SPIC. For the same sequence, the binding signal was 1.18 fold enrichment (6-mer frequency, TF over GST control) with ELF4; 1.35 fold enrichment (6-mer frequency, TF over GST control) in the test with ELK4; 1.01 fold enrichment (6-mer frequency, TF over GST control) with ETV2; 1.09 fold enrichment (6-mer frequency, TF over GST control) in the test with ELF3; 1.47 fold enrichment (6-mer frequency, TF over GST control) in the test with CRX; 1.14 fold enrichment (6-mer frequency, TF over GST control) in the test with ETV1.

The values are drawn from publication PMC7862700, “An all-to-all approach to the identification of sequence-specific readers for epigenetic DNA modifications on cytosine”.
